G9a inh: blocks human histone lysine methyltransferase G9a; 350,000 compounds, 8.8% hits; G9a H3K9 monomethylation, AlphaScreen, 2 h; Potency, µM (top dose mostly 102 µM), inactives show top-dose activity, negative = inhibition, actives largely listed as inhibitors; Q96KQ7; also: % is scaled to controls: 0 for no effect and ±100 for the full control effect; nearly all actives have a fitted effect of over 75% in size
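G9a (20 nM) preincubated 15 min RT with compounds, then 500 nM biotinylated H3K9 peptide and 20 uM SAM added; 2 h RT reaction. Monomethyl-H3K9 product detected by AlphaScreen with anti-H3K9me1 antibody, streptavidin donor and anti-rabbit IgG acceptor beads.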
GRP78 ERSR act: inducers of ER stress response in human glioma cells | Potency, µM, for the others: at the top dose activation, usual class: activators | 420,000 compounds, 0.02% hits | U87-MG GRP78 promoter luciferase reporter, 16 h; also: series mostly up to about 76 µM; % of control where 0% means no effect; nearly all actives have a fitted effect of over 35% in size
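ERSR induction read as luciferase luminescence (Bright-Glo, 10 min at room temperature) in stably transfected human U87-MG glioma cells exposed to compounds for 16 h, using GRP78 as sensor.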
ALOX12 inh: ALOX12 (human) lipoxygenase inhibition; purified 12hLO, xylenol orange hydroperoxide absorbance; 580,000 compounds, 1.1% hits; Potency, µM (titrated, usually from 108 µM), for the others: at the top dose activity change, negative = inhibition, usual class: inhibitors; P18054; AID 1671190; also: % is scaled to controls: 0 for no effect and ±100 for the full control effect
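Hydroperoxide product was detected by ferrous iron/xylenol orange as the 573 to 405 nm absorbance ratio. Arachidonic acid at 40 uM (final) was turned over for 30 min at room temperature by 150 nM human 12hLO, pH 7.0 Hepes buffer, after 15 min compound preincubation.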
VDR inh: blocks the human vitamin D receptor | Potency, µM, for inactives: max response, negative = inhibition, usual class: inhibitors | AID 504847 | VDR-SRC2-3 peptide fluorescence polarization, 2 h | P11473 | 400,000 compounds, 0.93% hits; also: % is scaled to controls: 0 for no effect and ±100 for the full control effect
Target sequence (P11473 whole entry, looked up): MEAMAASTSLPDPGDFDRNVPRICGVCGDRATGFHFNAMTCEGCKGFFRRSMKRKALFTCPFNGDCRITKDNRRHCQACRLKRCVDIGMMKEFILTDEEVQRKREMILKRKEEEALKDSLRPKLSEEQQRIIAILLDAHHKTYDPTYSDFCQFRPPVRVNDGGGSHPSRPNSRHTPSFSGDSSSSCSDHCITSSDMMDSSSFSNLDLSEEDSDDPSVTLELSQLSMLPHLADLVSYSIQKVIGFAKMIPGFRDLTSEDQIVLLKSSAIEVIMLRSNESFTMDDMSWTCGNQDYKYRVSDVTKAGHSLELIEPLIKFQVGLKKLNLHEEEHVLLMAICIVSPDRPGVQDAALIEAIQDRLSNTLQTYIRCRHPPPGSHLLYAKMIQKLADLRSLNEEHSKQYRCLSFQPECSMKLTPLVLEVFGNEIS
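VDR–SRC2-3 interaction, FP format. Cmpds 23 nl via pintool, brief spin, 2 h ambient incubation.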
Sfp PPTase inh: inhibitors of Bacillus subtilis Sfp phosphopantetheinyl transferase; Q9F4F7; Biochemical Sfp PPTase activity, qHTS; Potency, µM, without a hit: largest response in the series, negative = inhibition, usual class: inhibitors; 310,000 compounds, 3.5% hits;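 also: the enzyme is Sfp with the accession as filed and its product quenches rhodamine fluorescence; 0% = enzyme reaction without inhibitor and -100% = no enzyme wells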
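Sfp 15 nM + cpd, 15 min RT; start w/ rhodamine-CoA 5 uM, BHQ-2-YbbR 12.5 uM (final); 50 mM Hepes pH 7.6, 10 mM MgCl2, 0.01% NP-40, 0.01% BSA; read 525/598 nm at 0 and 30 min.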
* hit, by the source's call; i = inactive; ? = inconclusive; . = not tested or not shown; [ ] = dose if it differs, or a comment. The entries come from a sample that favours hits as a whole. Calls follow the shape of the dose curve; as a rule, active = well fitted curve in the direction sought with a large enough effect; inconclusive = small, poorly fitted or top-dose-only effect, or another doubt; inactive = no such curve, though single readings can be large; an effect the other way counts as inactive or inconclusive. Potency is read from the fitted curve at half-maximal effect.

SMILES	G9a inh	GRP78 ERSR act	ALOX12 inh	VDR inh	Sfp PPTase inh
Cc1cc(SCNC(=O)c2ccccc2)ncn1	?	-4%	?	-9%	25µM*
CC1=C[C@@H](CNC(=O)c2ccncc2)[C@H](C(C)C)C[C@H]1CC(=O)N1CCN(C)CC1	.	.	11%[176 µM]	.	.
[O-]/C(=C(\C(=S)NCc1ccccc1)[n+]1ccccc1)c1ccc(Cl)cc1	22µM*	-3%	?	2%	-55%
Cc1cc(C)cc(NC(=S)/N=C(\N)Nc2nc(C)c3ccccc3n2)c1	21%[59 µM]	-4%	45µM*	?	12%
O=C1C=CC(=O)N1CCNc1ncc(C(F)(F)F)cc1Cl	2.5µM*	-15%	?	22µM*	7.1µM*
Cc1nc(Nc2ccccc2Cl)sc1C(=O)Nc1ccccc1	28µM*	7%	-23%	-8%	-14%
Cc1sc(NC(=O)Nc2ccccc2)c(C(N)=O)c1C	8.9µM*	4%	?	89µM*	20µM*
COc1ccccc1/C=C/C=C(/C#N)C(=O)Nc1ccccc1C(=O)O	.	.	7.1µM*	.	.
COc1ccc(-c2nc(S(=O)(=O)c3ccccc3)c(N3CCC(C)CC3)o2)cc1	3%[59 µM]	-3%	-13%	-7%	.
COc1ccc2c(C)c(CC(=O)NC3CCS(=O)(=O)C3)c(=O)oc2c1 (stereo not drawn)	.	.	10%	.	.
CCOc1cc(N2CCOCC2)c(OCC)cc1NC(=O)COc1ncnc2ccccc12	?	0%	-7%	3%	2%
O=C(NCCN1C(=O)S/C(=C\c2cccnc2)C1=O)C1=NN(c2ccccc2)C(=O)CC1	-1%[59 µM]	-5%	?	28µM*	-21%
CN(CCO)C(C(=O)Nc1ccc(F)cc1)c1ccccc1 (stereo not drawn)	.	.	-22%	.	.
COc1cccc(NC(=O)c2ccc(CN3CCc4ccccc4C3)cc2)c1	.	6%	8%	-21%	7%
Cn1ccnc1-c1nc2ccccc2[nH]c1=O	2.5µM*	-5%	7%[57.4 µM]	-10%	9%
c1ccc2c(OCCCCN3CCCC3)cccc2c1	35µM*	-2%	-24%	-4%	-11%
CCOC(=O)/C(=C\c1cn(C)c2ccccc12)[N+](=O)[O-]	?	-5%	?	50µM*	4%
O=C1[C@@H]2C(Cc3ccc(O)cc3)NC3(C(=O)Nc4ccc(F)cc43)[C@@H]2C(=O)N1c1ccccc1 (stereo partly drawn)	79µM*	1%	-5%	2%	-1%
NC(=S)NC1CCS(=O)(=O)C1 (stereo not drawn)	-3%	-5%	5%	-10%	15%
COc1ccc(C2C(C(=O)c3cccs3)=C(O)C(=O)N2c2nnc(C)s2)cc1OC (stereo not drawn)	?	2%	.	-1%	56µM*
CN(Cc1cccc(C(F)(F)F)c1)C(=O)C1CCCC1	.	.	37%[176 µM]	.	.
CC(=O)c1cc(NC(=O)c2ccc(C)cc2)c(=O)oc1/C=C/N(C)C	-40%[12.7 µM]	-3%	?	-13%	10%
O=C(O)c1cccc(Oc2cccc(Cl)n2)c1	.	0%	7%	26%	6%
O=C(COC(=O)Cc1c[nH]c2ccccc12)Nc1ccc(Cl)cc1	.	-3%	1%	.	.
COc1ccc(OC)c(CN2CCN(C(=O)c3cccc4ccccc34)CC2)c1	2.5µM*	-1%	?	23%	-30%
SMILES	G9a inh	GRP78 ERSR act	ALOX12 inh	VDR inh	Sfp PPTase inh
COc1ccc2c(c1)OC/C(=C\c1ccc(OC)c(O)c1)C2=O	?	-6%	.	20µM*	-38%
COc1ccccc1-n1c(=S)sc2c(=O)n(Cc3ccco3)c(SC)nc21	13µM*	0%	9%	-22%	-1%
Cc1c(F)cc(C(N)=O)cc1NS(=O)(=O)c1ccc2ccccc2c1	.	.	-9%	.	.
Cc1cccc(N2CC(C(=O)Nc3nnc(SCC(=O)N4CCOCC4)s3)CC2=O)c1 (stereo not drawn)	45µM*	6%	i	8%	-23%
CCOC(=O)c1c(-c2ccc(C)cc2)csc1NC(=O)c1cc(=O)c2cc(C)cc(C)c2o1	7.1µM*	-3%	-27%	-11%	.
Cn1c(-c2ccccc2)cnc1NCc1cc(Cl)ccc1O	.	3%	?	-17%	-18%
Cc1ccc(C)c(C(=O)Cn2nc(C(=O)O)c3ccccc3c2=O)c1	.	.	-29%	.	.
Brc1ccc(-c2noc(Cc3cccs3)n2)o1	.	.	25µM*	.	.
CCCCC(=O)Nc1cccc(-c2nc3ccccc3o2)c1C	.	.	17%	.	.
CN(CC(=O)NC1(C#N)CCCCC1)c1cccc(C#N)c1	.	.	-3%	.	.
CC(CSc1n[nH]c(=S)s1)c1ccccc1 (stereo not drawn)	.	-1%	?	-27%	.
CC(C)c1cccc(C(C)C)c1NC(=O)CCn1cnc2c1c(=O)n(C)c(=O)n2C	.	.	-4%	.	.
COc1ccc(C)cc1NC1(c2ccccc2)C(=O)c2ccccc2C1=O	13µM*	-2%	6%	8%	.
Cc1cccc(-n2c(C)n[nH]c2=S)c1	?	-5%	?	3%	-11%
c1ccc(C2=NNC(=NC3CC3)SC2)cc1	?	-10%	?	-24%	45µM*
CC(OC(=O)CCC1CCCCC1)C(=O)Nc1ccc(S(N)(=O)=O)cc1 (stereo not drawn)	56µM*	-4%	-11%	10%	.
COc1ccc(-n2c(Cn3nnc4ccccc43)n[nH]c2=S)cc1	8.9µM*	-4%	-3%	-15%	-6%
Nc1ncnc2nc(SCCC(=O)O)[nH]c12	.	3%	-2%	-1%	18%
CC(C)c1ccc2oc(-c3ccc(N)cc3O)nc2c1	.	.	35µM*	.	.
Cn1cccc1CN1CCCC2(C1)C(=NC1CCCC1)NC(=O)N2c1cc(F)cc(F)c1 (stereo not drawn)	.	.	10%[6.33 µM]	.	.

High-throughput results from PubChem BioAssay.
